High-throughput results as filed in PubChem.
Hits are enriched below; roughly 3.9% of the tested compounds scored in any of these assays.
BoNT-F LC inh: inhibitors of Botulinum neurotoxin F light chain protease; inhibition, % at 10 µM; Multiplex microsphere protease cleavage assay, flow cytometry; hit rate 0.22% among 360,000; in the data active means inhibition above about 35%, passing the limit was not always enough; inconclusive means no clear call, values can overlap the other calls; further: plate controls were buffer without enzyme for full effect and enzyme alone for no effect
Autofluor counter: flagged as autofluorescent in microsphere protease counterscreen | AID 624483 | hit rate 3.1% among 360,000 | compound autofluorescence counterscreen, microsphere flow cytometry; hits give high values | fluorescence intensity (no concentration beside the values); in the data active means fluorescence intensity above about 16000; inconclusive means no clear call, values can overlap the other calls
Anthrax LF inh2: blocks Bacillus anthracis lethal factor protease | hit rate 0.12% among 360,000 | P15917 | multiplex microsphere protease cleavage assay, LF | inhibition, % at 10 µM; further: plate controls were buffer without enzyme for full effect and enzyme alone for no effect
Target sequence (P15917 whole entry, looked up): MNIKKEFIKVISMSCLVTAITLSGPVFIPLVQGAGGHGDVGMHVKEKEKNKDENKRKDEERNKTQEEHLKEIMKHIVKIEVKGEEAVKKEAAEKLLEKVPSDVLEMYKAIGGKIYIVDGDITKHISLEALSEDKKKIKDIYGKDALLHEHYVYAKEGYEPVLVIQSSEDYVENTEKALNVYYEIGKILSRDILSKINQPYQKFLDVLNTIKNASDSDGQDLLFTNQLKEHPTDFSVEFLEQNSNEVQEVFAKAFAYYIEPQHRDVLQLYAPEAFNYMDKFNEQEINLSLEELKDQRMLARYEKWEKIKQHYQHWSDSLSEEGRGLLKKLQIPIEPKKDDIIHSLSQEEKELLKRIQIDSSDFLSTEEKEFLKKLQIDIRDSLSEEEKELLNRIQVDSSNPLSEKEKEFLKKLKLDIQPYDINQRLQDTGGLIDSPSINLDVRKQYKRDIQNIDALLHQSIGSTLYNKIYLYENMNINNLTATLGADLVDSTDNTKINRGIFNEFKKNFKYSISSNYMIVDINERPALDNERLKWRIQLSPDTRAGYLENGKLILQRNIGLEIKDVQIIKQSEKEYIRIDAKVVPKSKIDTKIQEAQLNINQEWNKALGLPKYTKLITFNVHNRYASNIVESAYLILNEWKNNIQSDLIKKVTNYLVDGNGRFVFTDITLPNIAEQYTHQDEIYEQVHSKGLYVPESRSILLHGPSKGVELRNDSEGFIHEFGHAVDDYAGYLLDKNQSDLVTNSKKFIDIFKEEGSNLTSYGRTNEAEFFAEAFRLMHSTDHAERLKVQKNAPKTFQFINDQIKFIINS
MazF activator: increases E. coli MazEF RNase cleavage of RNA; P0AE70; FAM/BHQ RNA-DNA oligo cleavage fluorescence, 5 h; activation, % at 20 µM; hit rate 0.32% among 350,000; in the data active means activation above about 50%
Vc quorum ag: induces V. cholerae light production without autoinducers. V. cholerae BH1578 lux reporter, luminescence, 6 h. activation, % at 18.7 µM. hit rate 0.16% among 350,000. AID 588436; in the data active means activation mostly above about 9.7%, no sharp cut-off; inconclusive means no clear call, values can overlap the other calls; inactive means mostly below about 3.7%
BoNT-A LC inh2: inhibitors of Botulinum neurotoxin A light chain protease; multiplex microsphere protease substrate cleavage, flow cytometry; hit rate 0.17% among 360,000; AID 588499; inhibition, % at 10 µM; further: plate controls were buffer without enzyme for full effect and enzyme alone for no effect
* = called active by the depositor; i = inactive; ? = inconclusive; nt = no result given. Unless noted, no stated cut-off is given here; in the data, active means inhibition above about 30%; inconclusive means no clear call, values can overlap the other calls; inactive means below that.

SMILES	BoNT-F LC inh	Autofluor counter	Anthrax LF inh2	MazF activator	Vc quorum ag	BoNT-A LC inh2
O=C1CC(=O)N(c2ccc(Cl)cc2Cl)C(=O)N1	4	21690*	-4	7	i	3
O=C(/C=C/c1ccccc1Cl)NCc1ccccc1	0	20859*	0	-7	0	0
COc1ccc(CNC(=O)C(C#N)c2nc3ccccc3nc2N2CCN(C)CC2)cc1 (centres undefined)	-6	3038	-3	0	0	0
CCN(CC)C(=O)C(C)OC(=O)COc1ccc(Cl)cc1C (centres undefined)	-2	22121*	-3	4	-3	-1
O=C1CCCc2c1[nH]c1ccc(CN3CCCCC3)cc21	-2	23077*	-2	-4	0	0
CCOC(=O)c1ccc(S(=O)(=O)N2CCN(CC3CC=CCC3)CC2)cc1 (centres undefined)	7	17091*	-8	-1	2	?
COCCNC(=O)C1CC(c2ccc(C(F)(F)F)cc2)=NO1 (centres undefined)	3	2905	-2	-6	i	1
O=C(NCc1ccccn1)C1CCCN(Cc2cnn(-c3ccccc3)c2-n2cccc2)C1 (centres undefined)	1	4117	-1	-1	0	0
O=C1NC[C@@H](CCCCN2C[C@H](Cc3ccccc3)N(CC3CCCCC3)C(=O)C2=O)N(CCc2ccccc2)C1=O	0	4085	-6	nt	nt	0
O=c1c([N+](=O)[O-])cccn1Cc1ccccc1Cl	-15	4516	-1	4	0	0
CN1CCN(C(=O)CN(Cc2ccccc2)S(C)(=O)=O)CC1	0	22469*	1	-1	0	0
Cc1nnc(SCC(=O)NCc2ccc(F)cc2)[nH]c1=O	0	2522	-1	3	-1	-1
Cn1cccc1/C=C1\SC(=Nc2ccc(O)cc2)NC1=O	-3	3927	-9	3	i	-3
Cc1ccc(CNC(=O)CNC(=S)N(Cc2ccccc2)Cc2ccccc2F)cc1	-2	4306	-4	0	-1	0
COC(=O)CSc1nnc(CNC(=O)c2cccc(C)c2)n1-c1ccccc1OC	5	22455*	-6	8	i	?
COc1cccc(-c2c(NC(=O)c3ccco3)n(-c3ccc(C)cc3)nc(C)c2=O)c1	-3	16965*	-2	-2	-6	-1
CC(=O)c1ccc(NC(=O)CCC(=O)OCC(F)(F)C(F)F)cc1	-2	20248*	1	-1	i	?
COCCn1c(SCC(=O)Nc2cccc(OC)c2)nnc1-c1ccccc1	-8	8103	0	1	6	-2
CC(N)c1csc(Nc2cc(Oc3ccccc3)ncn2)n1 (centres undefined)	4	3807	0	nt	-4	0
O=C(CN(Cc1ccc(Cl)cc1)C(=O)c1csnn1)NCc1ccc(F)cc1	7	3600	3	1	-2	-4
O=C(NC1CCCC1)C(c1ccco1)N(Cc1ccccc1)C(=O)c1csnn1 (centres undefined)	-2	20226*	-1	-3	2	?
CCc1c(C(=O)NNC(=O)Nc2ccc3c(c2)OCO3)csc1C	1	6723	1	3	-1	-2
Cn1c2ccc(F)cc2c2ncn(CCCN(CCO)CCO)c(=O)c21	-1	21356*	-4	-4	0	-2
CC(=O)c1cccc(S(=O)(=O)N2CCC(C(=O)Nc3cccc(C(=O)NC4CC4)c3)CC2)c1	8	7270	-6	0	i	4
Cc1noc(C)c1CSCC(=O)N(C)CC(=O)Nc1ccccc1Br	-13	6983	1	6	-1	-4
CCCc1nnc(NC(=O)c2cccc(OC)c2)s1	8	21067*	0	3	-1	?
Cc1ccc(NC(=S)NNC(=O)CCn2cc(C)cn2)cc1	2	20267*	0	2	-1	1
Cc1nc2ccccc2c(=O)n1-c1cccnc1	4	21722*	-2	-10	-3	?
COC(=O)COc1ccc2c(-c3ccc(OC)cc3)cc(=O)oc2c1	6	2113	-1	15	0	0
